Assay results taken from PubChem BioAssay AID528 (NMMLSC, 2006).
Out of some 24,000 compounds screened, fewer than 10 were called active. Inconclusive results (about 9%) are left out.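 Rule for the calls: active = fluorescent ligand binding to cells raised by more than 40% of the manganese-induced maximum; inconclusive = compound's own fluorescence above 85% of the ligand control signal; inactive = the rest.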 The list is a sample of the results.

target: Integrin alpha-4 (Homo sapiens) (UniProt P13612); experiment: enhancers of LDV-FITC binding to VLA-4 integrin, primary screen, Jurkat cells, flow cytometry (AID 528); details: stronger effect = higher value, screened at 10 µM (by protocol);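 note: 0% = ligand binding without compound and 100% = manganese-stimulated maximal binding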
Sequence (P13612 whole entry, looked up): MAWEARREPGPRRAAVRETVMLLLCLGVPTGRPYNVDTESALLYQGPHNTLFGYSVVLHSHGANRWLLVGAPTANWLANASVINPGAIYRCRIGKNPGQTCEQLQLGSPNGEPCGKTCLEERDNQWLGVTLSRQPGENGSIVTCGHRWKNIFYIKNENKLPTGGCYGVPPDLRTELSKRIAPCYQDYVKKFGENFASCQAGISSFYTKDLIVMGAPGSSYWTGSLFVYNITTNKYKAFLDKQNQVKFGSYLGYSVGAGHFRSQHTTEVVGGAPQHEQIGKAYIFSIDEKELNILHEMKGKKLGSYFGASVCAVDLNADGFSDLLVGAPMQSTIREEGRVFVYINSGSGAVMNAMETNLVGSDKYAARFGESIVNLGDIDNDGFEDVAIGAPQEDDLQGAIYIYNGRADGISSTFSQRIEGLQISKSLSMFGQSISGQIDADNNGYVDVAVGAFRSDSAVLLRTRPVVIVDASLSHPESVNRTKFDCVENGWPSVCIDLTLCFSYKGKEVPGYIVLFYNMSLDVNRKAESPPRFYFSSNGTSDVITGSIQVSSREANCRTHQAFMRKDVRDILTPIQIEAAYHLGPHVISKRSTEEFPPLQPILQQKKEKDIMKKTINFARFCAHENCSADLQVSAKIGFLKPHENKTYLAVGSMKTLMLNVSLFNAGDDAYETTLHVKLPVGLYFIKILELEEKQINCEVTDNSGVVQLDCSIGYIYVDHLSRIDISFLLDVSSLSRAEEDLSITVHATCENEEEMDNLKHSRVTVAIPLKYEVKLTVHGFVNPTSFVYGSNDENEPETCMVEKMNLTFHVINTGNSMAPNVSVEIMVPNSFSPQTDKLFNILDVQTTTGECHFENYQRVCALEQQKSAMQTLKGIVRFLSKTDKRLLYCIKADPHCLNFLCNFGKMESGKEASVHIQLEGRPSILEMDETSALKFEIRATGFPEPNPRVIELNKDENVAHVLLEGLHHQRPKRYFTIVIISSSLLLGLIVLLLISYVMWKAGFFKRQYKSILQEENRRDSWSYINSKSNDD

activation, inactive:
Cc1ccccc1S(=O)(=O)Cc1ccc(C(=O)NCCN2CCCCC2C)o1 (centres undefined) -1%
Nc1c(C(=O)NCc2ccccc2)nnn1Cc1cccc(Cl)c1 -4%
CCCCCOC(=O)C1=C(C)Nc2nnnn2C1c1ccc(OC)c(OC)c1OC (centres undefined) -4%
CCC(=O)N1c2ccc(S(=O)(=O)CCC(=O)N3CCN(c4ccccc4)CC3)cc2CC1C (centres undefined) -5%
COc1ccc(OC)c(CNC(=O)CCc2nc(-c3cccs3)no2)c1 2%
Cc1ccccc1NC(=O)c1ccccc1 -14.5%
CCOC(=O)N1CCC(NC(=O)CCc2cn(C)c3ccccc23)CC1 8%
COc1cc2[nH]c(=S)n(Cc3ccc(C)o3)c(=O)c2cc1OC 0%
CCOC(=O)CNC(=O)CN1C(=O)CCSc2ccccc21 6%
CCOC(=O)c1ccc(CS(=O)c2ccc(Cl)cc2)o1 (centres undefined) 4%
COC(=O)C1=C(C)OC(N)=C(C#N)C1c1cc(OC)ccc1OC (centres undefined) -3%
Cc1ccc(NC(=O)C2CC(c3ccc(F)cc3)=NO2)cc1 (centres undefined) 3%
CCc1c(C)c2c(C)[nH]nc2oc1=O -1%
CC12COC3(C(=O)Nc4ccc(Cl)cn4)CC1CCC32C (centres undefined) 5%
Cc1ccc(S(=O)(=O)NCC(=O)N(CC(=O)NC2CCCCC2)Cc2ccco2)cc1 2%
O=C1Nc2c(Br)cc(Br)cc2C1(O)N1CCOCC1 (centres undefined) 9%
CCOC(=O)N1CCN(C(=O)C2CC(c3ccc(F)cc3)=NO2)CC1 (centres undefined) 6%
Clc1ccc(Cc2nn3c(-c4ccncc4)nnc3s2)cc1 2%
CCOCCc1c(O)nc(SCC(=O)NCc2ccco2)[nH]c1=O -1%
COc1cccc(C(=O)Nc2c3c(nn2-c2cccc(C)c2C)CS(=O)(=O)C3)c1OC -3%
COc1ccc2oc(=O)c(C(=O)N3CCN(c4ccccc4F)CC3)cc2c1 3.5%
CCOc1ccccc1NC(=O)C1CCN(S(=O)(=O)c2c(C)nn(C)c2C)CC1 2%
COc1ccc(CCNC(=O)CCCCn2c(=O)[nH]c3ccccc3c2=O)cc1OC 4%
C#CC(C)(C)NC(=O)CSc1nc2c(c(=O)n(C)c(=O)n2C)n1CCCC 8%
CCCS(=O)(=O)N1CCCC(C(=O)N2CCN(c3ccccc3)CC2)C1 (centres undefined) 0%
CCOC(=O)C1CCCN(C(=O)C2CCN(c3nnc(-n4cccc4)s3)CC2)C1 (centres undefined) -1%
CCOC(=O)N1CCC(Nc2c(NCCCN3CCN(c4ccc(OC)cc4)CC3)c(=O)c2=O)CC1 -4%
COC(=O)c1ccc(NC(=O)CSc2nnc(Cc3cccn3C)n2-c2ccc(F)cc2)cc1 -4%
Cc1noc(C)c1S(=O)(=O)N(CC(=O)Nc1ccc2c(c1)OCCO2)c1ccc(C(C)C)cc1 -8%
Cn1c(C(=O)N2CCC(C(N)=O)CC2)cc2c(=O)n(C)c3ccccc3c21 -1%
O=C(Nc1ccccc1C(=O)N1CCOCC1)C1CCC(=O)N1C1CCCC1 (centres undefined) 8%
CN1CCN(S(=O)(=O)c2ccc3[nH]cc(C(=O)O)c(=O)c3c2)CC1 2%
Cc1ccnc(N2C(=O)c3ccccc3C2Nc2ccc3c(c2)OCCO3)c1 (centres undefined) -5%
COCCCNC(=O)c1ccc(CNS(=O)(=O)c2ccc(NC(C)=O)cc2)cc1 -3.5%
Cc1nc(N2CCN(c3ncccn3)CC2)c2oc3ccccc3c2n1 -3.5%
CC(C)OCCCNC(=O)C1CC(=O)N(C2CCCCCCC2)C1 (centres undefined) -1%
Cc1ccc(S(=O)(=O)N2CCCC2CO)cc1 (centres undefined) 5%
COc1ccc(C(=O)NC(=O)CSc2nnc(-c3ccco3)n2-c2ccccc2)cc1 1.3%
Cc1ccccc1CN1CCN(C(=O)c2cccc(F)c2)CC1 4%
CC1CCN(Cc2nc3c(c(=O)n(C)c(=O)n3C)n2Cc2cccc3ccccc23)CC1 2%
CCOc1nc(OCC)nc(-n2cc(-c3ccccc3)nn2)n1 2%
FC(F)Oc1ccccc1C1CC(c2ccc(Br)s2)Nc2ncnn21 (centres undefined) 3%
Cc1cc(Nc2cccc(F)c2)n2ncnc2n1 -0.5%
O=C(c1ccco1)N1CCN(C(=O)c2ccc(COc3ccc(F)cc3)o2)CC1 0%
Cn1c(CNC(=O)C(C)(C)C)nc2ccccc21 -3%
Cc1cc(NS(=O)(=O)c2ccccc2)no1 5.5%
CCOC(=O)c1cn(CC(=O)Nc2ccc(C(C)C)cc2)nn1 -2%
Cc1cccc(C)c1NC(=O)N1CC=C(n2c(=O)[nH]c3ccccc32)CC1 0%
Cc1ccc(S(=O)(=O)n2nc(OC(=O)C(C)(C)C)cc2N)cc1 4%
CCOC(=O)c1c(C)c(C(=O)NCCc2ccc(S(N)(=O)=O)cc2)c(C)n1CC 16%
O=C(O)C1C2C=CC(C2)C1C(=O)N1CCN(CCO)CC1 (centres undefined) -2%
Cc1cnc(C(=O)OCC(=O)Nc2ccc(Cl)cc2Cl)cn1 3%
CCOC(=O)Cn1c(CN(Cc2ccccc2)Cc2ccccc2)nc2c1c(=O)[nH]c(=O)n2C -5%
O=S(=O)(O)CCN1CCOCC1 -6%
O=C(NC1CCCCC1)C1CCCN(S(=O)(=O)c2cccs2)C1 (centres undefined) -10.5%
COc1ccc(C(=O)NCc2cn3ccccc3n2)cc1 -2%
Cc1ccccc1NC(=O)Cc1nnc(SCC(=O)N2CCN(c3ccccc3)CC2)n1C 0.5%
CC(C)CCNC(=O)CCNS(=O)(=O)c1ccc(Cl)cc1 -2.7%
COc1ccccc1-c1c(C)nn2c(C)c(C(C)=O)cnc12 -2%
COc1cccc(OCC(O)CN2CCN(CCO)CC2)c1 (centres undefined) 3.3%
CCCC(=O)Nc1cccc(-c2cn3ccsc3n2)c1 3%
Cc1noc(C)c1S(=O)(=O)NCCc1ccc(S(N)(=O)=O)cc1 3%
CC(=O)N(CC1CCCO1)C1(C(=O)NC2CCCC2)CCCCC1 (centres undefined) 0%
COC(=O)c1ccc(CN(c2ccccc2OC)S(=O)(=O)c2cccs2)o1 -2%
O=C(CCS(=O)(=O)Cc1ccccc1F)NCCCN1CCCCC1 -2%
COc1ccc(CN2C(=O)CN=C2Nc2ccc(C)cc2C)cc1 6%
COc1cccc(N2C(=O)CC(N3CCN(S(=O)(=O)c4ccccc4)CC3)C2=O)c1 (centres undefined) -2%
CN(CCCNC(=O)CN1C(=O)CC(C)(C)S(=O)(=O)c2ccccc21)C1CCCCC1 6%
Cc1ccc(NC(=O)CCNS(=O)(=O)c2ccc3c(c2)oc(=O)n3C)cc1C 9%
O=C(COC(=O)c1ccccc1C(=O)c1ccccc1)c1ccco1 2.5%
CNC(=O)Nc1cc(C(C)(C)C)no1 -2%
Cc1cc(=O)n2nc(N3CCCC(C(=O)NCCC4=CCCCC4)C3)sc2n1 (centres undefined) -3%
CC(c1cccnc1)N(CCN(C)C)C(=O)Nc1ccc(Cl)c(Cl)c1 (centres undefined) -2%
CSc1sc(C)cc1C1C(C#N)=C(N)N(c2cccnc2)C2=C1C(=O)CCC2 (centres undefined) 0%
COc1ccc(C2C3=C(OC(C)=O)c4ccccc4C3=Nc3c2c(=O)n(C)c(=O)n3C)cc1 (centres undefined) -0.5%
COCCNC(=O)CN1C(=O)CSc2ncccc21 2.7%
CC(=O)Nc1ccc(S(=O)(=O)N2CCC(N(C)CCC(C)C)CC2)cc1 4%
CCOC(=O)N1CCC(NC(=O)COc2cc(=O)n(C)c3ccccc23)CC1 -3%
O=C(O)CCN1C(=O)CC2(CCCCC2)C1=O -1%
c1cc(-c2nn[nH]n2)ccc1CN1CCCCC1 1%
O=C(O)CSCNC(=O)CC12CC3CC(CC(C3)C1)C2 13%
CCC(C)NC(=O)C1CCC(=O)N1Cc1ccc(C)cc1 (centres undefined) 4%
O=c1c(-c2ccccc2)coc2c(CN3CCOCC3)c(O)ccc12 9.5%
Cc1noc(C)c1S(=O)(=O)N(CC(=O)NCc1ccc(Cl)cc1)c1ccc2c(c1)OCO2 3%
CC(C)C(=O)Nc1c(C(=O)c2ccc(F)cc2)oc2ccccc12 -2%
O=C(CCCCn1c(=O)[nH]c2ccccc2c1=O)NCc1ccc2c(c1)OCO2 10%
CCCC(=O)NC(C)C(c1cccs1)N1CCN(c2ccccc2)CC1 (centres undefined) -2%
Cn1cccc1C1(C(F)(F)F)NCCNC1=O (centres undefined) 1%
Cc1ccccc1CSc1nnc(Cn2c(=O)sc3ccccc32)n1C 4%
Nc1nonc1C(=O)NCCc1ccccc1 6%
CCOc1ccc(-c2nnc3ccc(SC)nn23)cc1 4%
CCOc1ccc(-n2c(SC(C)C(=O)OC)nc3c(c2=O)SCC3)cc1 (centres undefined) 0%
O=C(NCc1ccco1)C1CCCN(S(=O)(=O)c2cnc[nH]2)C1 (centres undefined) -5%
O=C(Nc1nsc(-c2ccccc2)n1)c1ccncc1 4%
COc1nc(Oc2ccc(=O)n(C)n2)nc(N(C)C)n1 4%
C=CCOc1ccc(C2/C(=C(\O)c3c(C)[nH]c(C(=O)OC)c3C)C(=O)C(=O)N2CCN(C)C)cc1 (centres undefined) -6%
CCOC(=O)C1CCN(C(=O)c2oc3ccc(S(=O)(=O)N4CCCCCC4)cc3c2C)CC1 -3%
O=C(O)c1ccc(NC(=O)c2cccs2)cc1 -2.5%
CCC1Oc2ccc(Cl)cc2N(CC(=O)O)C1=O (centres undefined) 2%
